# Source: PubChem (National Center for Advancing Translational Sciences (NCATS))
# Sampled rows, rich in hits. Any-hit rate of the full collection: about 8%.
# MCF10A rereplic: inducers of DNA re-replication in MCF 10A breast cells; MCF 10A DNA re-replication, Hoechst nuclear intensity, 48 h; Potency, µM (top dose mostly 46.1 µM), for the others: at the highest dose activity, positive = re-replication, usual class: activators; AID 624296; 2.9% of 350,000 active; note: % of control where 0% means no effect; nearly all actives have a fitted effect of over 50% in size
# HT1080-NT tox: kills 2HG-producing HT-1080-NT fibrosarcoma cells | HT-1080-NT fibrosarcoma viability, CellTiter-Glo ATP luminescence, 48 h | Potency, µM (highest dose often 46.1 µM), for the others: at the highest dose activity, negative = less viability, actives largely listed as cytotoxic | 1.6% of 360,000 active | AID 686970;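 note: NT is the 2HG producing partner of a matched IDH1 knockdown line; 0% = DMSO-treated cells and -100% = media-only wells without cells; nearly all actives have a fitted effect of over 55% in size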
#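 HT-1080-NT; 750 cells/well; 5% FBS RPMI; 48 h compound, 37 degrees C; CellTiter-Glo luminescence; curve fitting and curve-class assignment.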
# HT1080 IDH1KD tx: toxicity to HT-1080 IDH1 knockdown cells (counter line) | 2% of 360,000 active | HT-1080 IDH1 knockdown viability, ATP luminescence, 48 h | Potency, µM (doses to about 46.1 µM), for inactives: top-dose activity, negative = toxicity, actives largely listed as cytotoxic | AID 686971;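 note: 0% = DMSO wells and -100% = cell-free medium wells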
#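 Knockdown cells (IDH1KD HT-1080) received compounds 2 h after plating at 750 cells/well and were kept 48 h at 37 °C in 5% FBS RPMI. A CellTiter-Glo luminescence read gave % activity for curve fitting.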
# KB-3-1 cytotox: kills parental KB-3-1 adenocarcinoma cells; Potency, µM (top dose mostly 46.1 µM), actives largely listed as cytotoxic; AID 1347075; KB-3-1 viability, CellTiter-Glo ATP luminescence, 72 h; 1.4% of 400,000 active; note: % is set by controls: 0 for no effect and ±100 for the full control effect; nearly all actives have a fitted effect of over 60% in size
#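 Luminescent ATP read-out (CellTiter-Glo) measures survival of drug-naive KB-3-1 cells after 72 h compound exposure at 37 °C. Titration series was screened from lowest to highest concentration, with DMSO vehicle plates as background controls.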
# KB-V1 MDR tox: kills drug-selected multidrug resistant KB-V1 cells | 3.4% of 400,000 active | KB-V1 MDR cells viability, CellTiter-Glo, 72 h | AID 1347076 | Potency, µM (highest dose often 46.1 µM), usual class: cytotoxic; note: % is set by controls: 0 for no effect and ±100 for the full control effect; nearly all actives have a fitted effect of over 60% in size
#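 Compound-treated KB-V1 multidrug-resistant cells, 72 h, 37 degrees C; viability by CellTiter-Glo. Fitted qHTS curves give the values.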
# SW480 rereplic: DNA re-replication induction in SW480 cells; Potency, µM (titrated, usually from 46.1 µM), inactives show at the highest dose re-replication activation, usual class: activators; 1.8% of 340,000 active; SW480 DNA re-replication, Hoechst DNA content imaging, 48 h; AID 624297; note: % of control where 0% means no effect; nearly all actives have a fitted effect of over 55% in size
#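 Compounds, transferred as 23 nL by pin tool, were incubated with cells for 48 hr; DNA content per nucleus was then quantified by Hoechst staining and fluorescence plate imaging.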
# Numbers without * were called inactive; i = inactive; ? = inconclusive; · = not tested or not shown; [ ] = remark or other dose. Calls come from the whole dose curve; as a rule, active = well fitted curve in the direction sought with a large enough effect; inconclusive = small, poorly fitted or top-dose-only effect, or another doubt; inactive = no such curve, though single readings can be large; an effect the other way counts as inactive or inconclusive. Potency is the fitted concentration of half-maximal effect.
SMILES,MCF10A rereplic,HT1080-NT tox,HT1080 IDH1KD tx,KB-3-1 cytotox,KB-V1 MDR tox,SW480 rereplic
COc1ccc([C@H]2CC(=O)C=C(c3cc(C)ccc3OC)C2)cc1,?,?,?,20.6µM*,5.8µM*,16.4µM*
O=C(OCC(=O)c1c[nH]c2ccccc12)c1cc2ccccc2cc1O,11.6µM*,-22.3%,-27.2%,i,?,14.9%
N#C/C(=C/c1ccc(O)c([N+](=O)[O-])c1)C(=O)Nc1ccccc1,4.61µM*,?,8.2µM*,18.4µM*,?,6.51µM*
CCN1CCN(c2nnc(-c3ccccc3)c3ccccc23)CC1,-4.2%,5.1%,2.1%,i,?,-7.5%
CCc1nnc(NC(=O)CSc2nc3cc4c(cc3cc2CC)OCCO4)s1,?,6.1%,10.5%,i,i,-4.3%
Cc1nc2cccnc2n1C1CCN(C(=O)Nc2ccccc2C(F)(F)F)CC1,·,·,·,i,i,·
O=C1/C(=C\c2ccccc2)CN(C(=O)CCN2CCCCC2)C/C1=C/c1ccccc1,?,?,2.91µM*,?,?,?
Cc1sc2ccccc2[n+]1CCc1ccccc1,·,·,·,i,i,·
CC1(c2ccc(OC(F)F)cc2)NC(=O)N(CC(=O)Nc2ccc(OC(F)F)cc2)C1=O (stereo not given),4.1%,?,-27.6%,i,i,2.0%
N#Cc1c(NCCCO)nc(-c2ccco2)c2c1CCCC2,18.4µM*,-8.0%,-14.0%,i,i,5.8µM*
CCc1nnc(NC(=O)c2ccc(OC)c(S(=O)(=O)N3CCCC3)c2)s1,5.2%,-0.5%,-12.3%,i,20.6µM*,-8.1%
COc1cccc(C2=CC(=O)C(C(C)(C)C)N2C(C)(C)C)c1 (stereo not given),18.0%,4.8%,3.8%,i,i,3.9%
CCOc1ccc(NC(=O)N2CCc3ccccc3C2)cc1,-8.9%,9.1%,12.1%,i,i,5.6%
COc1ccc(NC(=O)c2c(NC(=O)c3ccc(Br)cc3)sc3c2CCCC3)cc1,·,·,·,?,i,·
O=[N+]([O-])c1nn(-c2ccc3c(c2)OCCO3)n(O)c1=NC1CCN(Cc2ccccc2)CC1,14.6%,-20.6%,-15.9%,i,i,7.31µM*
CC(NC(=O)C1CCN(C(=O)c2cccs2)CC1)c1ccc(S(N)(=O)=O)cc1 (stereo not given),0.4%,7.3%,-3.2%,i,i,-17.1%
O=C(NC1CCCC(C(F)(F)F)C1)c1ccc([N+](=O)[O-])o1 (stereo not given),6.51µM*,?,?,?,?,31.8%
CCc1c(C)sc2c1CCN(C(=O)Nc1cc(C)ccc1C)C2c1ccc(OC)cc1 (stereo not given),·,·,·,i,i,·
Cc1ccc(-n2nnnc2SCc2nc3sc(C)c(C)c3c(=O)[nH]2)cc1,15.6%,9.8%,-0.1%,i,18.4µM*,-132.0%
O=C(NCc1ccc2c(c1)OCO2)c1ccc(Br)cc1,-0.2%,-19.7%,-1.8%,i,i,-1.3%
Cc1ccc(Cl)cc1N1CCN(C(=O)c2ccc3c(c2)N(Cc2ccccc2F)C(=O)c2ccccc2S3(=O)=O)CC1,·,·,·,i,i,·
COc1cc(/C=C/C(=O)N2CCCN(C(=O)/C=C/c3cc(OC)c(OC)c(OC)c3)CC2)cc(OC)c1OC,-7.5%,9.2%,-0.6%,?,i,?
CCc1ccn2cc(-c3ccc4c(c3)OCO4)nc2c1,4.8%,11.6µM*,13µM*,?,?,-1.5%
CCc1nnc(NC(=O)CSc2nnc3c(C)cc4c(C)ccc(C)c4n23)s1,9.2µM*,5.8µM*,6.51µM*,4.11µM*,i,?
Cc1ccc(C(=O)OC(C(=O)Nc2ccc(Cl)cc2C(F)(F)F)c2ccccc2)cc1 (stereo not given),?,?,?,i,i,-1.0%
SMILES,MCF10A rereplic,HT1080-NT tox,HT1080 IDH1KD tx,KB-3-1 cytotox,KB-V1 MDR tox,SW480 rereplic
CC1(C)N=C(SCC(=O)Nc2ccc(Cl)cc2)C(c2ccc(Cl)cc2)=N1,18.4µM*,-22.1%,-9.1%,?,?,?
CN1C(=O)Cc2cc(S(=O)(=O)CCC(=O)N3CCN(c4ccc(Cl)cc4)CC3)ccc21,·,·,·,i,i,·
Cc1ccc2oc(-c3ccc(C)c(NC(=O)Cc4cccs4)c3)nc2c1,1.7%,-1.7%,-15.0%,i,?,-38.4%
CCc1ccc2nc3nc(C)cc(C)c3c(N)c2c1,-13.7%,?,12.6µM*,i,20.6µM*,2.91µM*
c1ccc(CNc2nc(N3CCN(Cc4ccccc4)CC3)nc3ccccc23)cc1,7.31µM*,?,20.6µM*,?,23.1µM*,?
COc1ccc(-c2csc(C(C)(O)c3ccccc3)n2)cc1OC (stereo not given),·,-2.4%,1.5%,?,23.1µM*,·
COc1ccc(Br)cc1S(=O)(=O)n1nc(C)cc1C,-22.8%[9.22 µM],-3.4%,0.3%,i,i,?
O=[N+]([O-])c1cccc(C=NN=C2c3ccccc3-c3ccccc32)c1,7.5%,-2.1%,14.3%,i,20.6µM*,-2.3%
